Results: PubChem BioAssay AID1159580 (chemical genetic matrix, 2015)
About 2,000 (36%) of roughly 5,500 compounds were called active. Not shown: some 18% with an inconclusive outcome. Rule as the data show it: active = normalized growth mostly below about 0.91 (no sharp cut-off); inconclusive = no clear call, values can overlap the other calls; inactive = mostly above about 0.92. This is one part of the list.

Experiment: chemical genetic growth profiling, strain panel (AID 1159580);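 also: tested at 20 µM; growth read once vehicle control cultures reached saturation at 30 °C; 1 = growth at the plate median or of vehicle wells; lower values mean less growth of the strain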
Conditions: growth OD

Measured: normalized growth

CC(C)=CCCC1(C)C=Cc2c(O)c3c(c(CC=C(C)C)c2O1)OC12C(=CC4CC1C(C)(C)OC2(C/C=C(/C)C(=O)O)C4=O)C3=O (stereo not drawn)
inactive: S. cerevisiae deletion strains, locus YJR066W, strain TOR1, hits give low values 0.825 | S. cerevisiae deletion strains, locus YKL009W, strain mrt4, hits give low values 0.965 | S. cerevisiae deletion strains, locus YKL068W, hits give low values 0.943 | S. cerevisiae deletion strains, locus YKR026C, strain gcn3, hits give low values 0.973 | S. cerevisiae deletion strains, locus YKR091W, strain srl3, hits give low values 0.96 | S. cerevisiae deletion strains, locus YLL041C, strain sdh2, hits give low values 0.958 | S. cerevisiae deletion strains, locus YLR039C, strain RIC1, hits give low values 0.873 | S. cerevisiae deletion strains, locus YLR102C, strain apc9, hits give low values 0.97 | S. cerevisiae deletion strains, locus YLR262C, strain YPT6, hits give low values 0.783 | S. cerevisiae deletion strains, locus YLR357W, strain rsc2, hits give low values 1.02 | S. cerevisiae deletion strains, locus YLR370C, strain arc18, hits give low values 0.984 | S. cerevisiae deletion strains, locus YLR371W, strain rom2, hits give low values 0.955 | S. cerevisiae deletion strains, locus YLR384C, strain iki3, hits give low values 0.989 | S. cerevisiae deletion strains, locus YML016C, strain PPZ1, hits give low values 0.963 | S. cerevisiae deletion strains, locus YML124C, strain tub3, hits give low values 0.979 | S. cerevisiae deletion strains, locus YMR078C, strain ctf18, hits give low values 0.98 | S. cerevisiae deletion strains, locus YMR125W, strain sto1, hits give low values 0.938 | S. cerevisiae deletion strains, locus YMR129W, hits give low values 0.951 | S. cerevisiae deletion strains, locus YMR263W, strain SAP30, hits give low values 0.947 | S. cerevisiae deletion strains, locus YNL067W, strain RPL9B, hits give low values 0.93 | S. cerevisiae deletion strains, locus YNL153C, strain GIM3, hits give low values 0.923 | S. cerevisiae deletion strains, locus YNL248C, strain rpa49, hits give low values 0.976 | S. cerevisiae deletion strains, locus YNL250W, strain rad50, hits give low values 0.952 | S. cerevisiae deletion strains, locus YNL271C, strain bni1, hits give low values 0.981 | S. cerevisiae deletion strains, locus YNL298W, strain CLA4, hits give low values 0.976 | S. cerevisiae deletion strains, locus YNL322C, strain KRE1 (second series), hits give low values 0.964 | S. cerevisiae deletion strains, locus YNR049C, strain mso1, hits give low values 0.978 | S. cerevisiae deletion strains, locus YNR052C, strain pop2, hits give low values 0.928 | S. cerevisiae deletion strains, locus YOL012C, strain htz1 0.349 | S. cerevisiae deletion strains, locus YOR001W, strain rrp6, hits give low values 0.918 | S. cerevisiae deletion strains, locus YOR069W, strain VPS5, hits give low values 0.975 | S. cerevisiae deletion strains, locus YOR080W, strain dia2, hits give low values 0.982 | S. cerevisiae deletion strains, locus YOR136W, strain idh2, hits give low values 0.958 | S. cerevisiae deletion strains, locus YOR144C, strain elg1, hits give low values 0.946 | S. cerevisiae deletion strains, locus YOR231W, strain MKK1, hits give low values 0.884 | S. cerevisiae deletion strains, locus YOR316C, strain cot1, hits give low values 0.97 | S. cerevisiae deletion strains, locus YPL106C, strain sse1, hits give low values 1.01 | S. cerevisiae deletion strains, locus YPR119W, strain clb2, hits give low values 0.988 | S. cerevisiae deletion strains, locus YPR141C, strain kar3, hits give low values 0.982
active: S. cerevisiae deletion strains, locus YJL187C, strain SWE1, hits give low values 0.851 | S. cerevisiae deletion strains, locus YJR043C, strain POL32, hits give low values 0.821 | S. cerevisiae deletion strains, locus YKL085W, strain MDH1 (second series), hits give low values 0.925 | S. cerevisiae deletion strains, locus YKL085W, strain MDH1, hits give low values 0.925 | S. cerevisiae deletion strains, locus YKL160W, strain elf1, hits give low values 0.842 | S. cerevisiae deletion strains, locus YKR001C, strain vps1, hits give low values 0.628 | S. cerevisiae deletion strains, locus YLL001W, strain dnm1, hits give low values 0.881 | S. cerevisiae deletion strains, locus YLL026W, hits give low values 0.888 | S. cerevisiae deletion strains, locus YLR027C, strain aat2, hits give low values 0.827 | S. cerevisiae deletion strains, locus YLR058C, strain SHM2, hits give low values 0.884 | S. cerevisiae deletion strains, locus YLR113W, strain HOG1, hits give low values 0.685 | S. cerevisiae deletion strains, locus YLR221C, strain rsa3, hits give low values 0.871 | S. cerevisiae deletion strains, locus YLR258W, strain gsy2, hits give low values 0.861 | S. cerevisiae deletion strains, locus YLR262C, strain YPT6 (second series), hits give low values 0.685 | S. cerevisiae deletion strains, locus YLR268W, strain sec22, hits give low values 0.84 | S. cerevisiae deletion strains, locus YLR320W, strain mms22, hits give low values 0.732 | S. cerevisiae deletion strains, locus YLR330W, strain CHS5, hits give low values 0.756 | S. cerevisiae deletion strains, locus YLR342W, strain FKS1 (second series), hits give low values 0.703 | S. cerevisiae deletion strains, locus YLR342W, strain FKS1, hits give low values 0.854 | S. cerevisiae deletion strains, locus YLR418C, strain cdc73, hits give low values 0.487 | S. cerevisiae deletion strains, locus YML032C, strain rad52, hits give low values 0.879 | S. cerevisiae deletion strains, locus YML120C, strain ndi1, hits give low values 0.855 | S. cerevisiae deletion strains, locus YMR058W, strain fet3, hits give low values 0.507 | S. cerevisiae deletion strains, locus YMR205C, strain PFK2, hits give low values 0.623 | S. cerevisiae deletion strains, locus YMR223W, strain ubp8, hits give low values 0.853 | S. cerevisiae deletion strains, locus YMR231W, strain pep5, hits give low values 0.911 | S. cerevisiae deletion strains, locus YMR307W, strain GAS1, hits give low values 0.571 | S. cerevisiae deletion strains, locus YNL071W, strain lat1, hits give low values 0.324 | S. cerevisiae deletion strains, locus YNL183C, strain NPR1, hits give low values 0.8 | S. cerevisiae deletion strains, locus YNL209W, strain ssb2, hits give low values 0.76 | S. cerevisiae deletion strains, locus YNL233W, strain BNI4, hits give low values 0.772 | S. cerevisiae deletion strains, locus YNL307C, strain MCK1, hits give low values 0.382 | S. cerevisiae deletion strains, locus YOL147C, strain pex11, hits give low values 0.929 | S. cerevisiae deletion strains, locus YOR061W, strain CKA2, hits give low values 0.785 | S. cerevisiae deletion strains, locus YOR070C, strain gyp1, hits give low values 0.796 | S. cerevisiae deletion strains, locus YOR083W, strain WHI5, hits give low values 0.842 | S. cerevisiae deletion strains, locus YOR106W, strain vam3, hits give low values 0.662 | S. cerevisiae deletion strains, locus YOR184W, strain ser1, hits give low values 0.64 | S. cerevisiae deletion strains, locus YOR265W, strain rbl2, hits give low values 0.886 | S. cerevisiae deletion strains, locus YOR270C, strain vph1, hits give low values 0.632 | S. cerevisiae deletion strains, locus YOR290C, strain snf2, hits give low values 0.836 | S. cerevisiae deletion strains, locus YPL051W, strain arl3, hits give low values 0.764 | S. cerevisiae deletion strains, locus YPL078C, strain atp4, hits give low values 0.885 | S. cerevisiae deletion strains, locus YPL240C, strain hsp82, hits give low values 0.908 | S. cerevisiae deletion strains, locus YPL256C, strain CLN2, hits give low values 0.816 | S. cerevisiae deletion strains, locus YPR163C, strain tif3, hits give low values 0.9 | S. cerevisiae deletion strains, locus YPR167C, strain met16, hits give low values 0.91 | S. cerevisiae deletion strains, strain wtn01, hits give low values 0.868 | S. cerevisiae strains, strain wild type, hits give low values 0.78
